# Where “and” joins values, the source holds several entries; their conditions need not be identical. Equal entries are not always repeated. Unmarked numbers belong to inactive results. Records with an inconclusive call do not appear. Entries that show only a call come without a potency. Calls of active or inactive are those of the source. Unless noted, the call rests on the fitted dose curve; in most records, active means well fitted curve in the direction sought with a large enough effect in the repeat runs; inconclusive means weak or mixed curves; inactive means no such curve, though single readings can be large; an effect the other way counts as inactive or inconclusive.
# Columns and labels:
# [1] = target: Estrogen receptor (Homo sapiens) (UniProt P03372); test: qHTS assay to identify small molecule antagonists of the estrogen receptor alpha (ER-alpha) signaling pathway using the BG1 cell line in the presence of 0.1 nM 17-beta-estradiol (AID 1259244); further: nearly all actives have a fitted effect of over 50% in size; further: potency means the concentration at half of the fitted maximal effect
# Sequence of Estrogen receptor (Homo sapiens) (P03372 whole entry, looked up): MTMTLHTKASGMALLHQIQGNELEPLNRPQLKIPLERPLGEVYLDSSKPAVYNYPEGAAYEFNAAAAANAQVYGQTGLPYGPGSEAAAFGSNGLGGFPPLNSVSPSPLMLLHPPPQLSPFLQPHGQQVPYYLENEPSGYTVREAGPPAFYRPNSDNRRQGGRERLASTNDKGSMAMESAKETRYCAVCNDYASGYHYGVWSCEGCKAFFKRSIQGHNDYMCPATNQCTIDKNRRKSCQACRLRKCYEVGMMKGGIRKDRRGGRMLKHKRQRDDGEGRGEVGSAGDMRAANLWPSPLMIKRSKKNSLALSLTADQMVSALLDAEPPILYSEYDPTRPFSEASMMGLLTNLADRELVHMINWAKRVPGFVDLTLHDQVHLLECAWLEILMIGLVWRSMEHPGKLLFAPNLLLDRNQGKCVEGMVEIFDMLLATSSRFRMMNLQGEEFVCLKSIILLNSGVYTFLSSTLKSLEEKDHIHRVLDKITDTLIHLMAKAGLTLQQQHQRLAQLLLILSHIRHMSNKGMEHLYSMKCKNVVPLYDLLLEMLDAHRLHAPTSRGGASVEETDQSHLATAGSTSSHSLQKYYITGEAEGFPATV
# Outline: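 VM7Luc4E2 cells (endogenous full-length ER-alpha, 4×ERE-luciferase), kept 5 days in phenol red-free, charcoal-stripped FBS medium; 4,000 cells/well. Compounds added with 0.1 nM (final) 17beta-estradiol, 22 hr at 37C; luminescence read with ONE-Glo after 30 min.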
# [2] = qHTS assay to identify small molecule HDAC inhibitors (AID 1259364); further: nearly all actives have a fitted effect of over 45% in size; further: potency means the concentration at half of the fitted maximal effect; on activity change, negative = inhibition: top concentration of the series differs between compounds
# Outline: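 Wild-type HCT-116 cells, plated overnight at 37 C, exposed to compounds 2 hr at 37 C; luminogenic HDAC-Glo substrate then added 30 min at room temperature. Luminescence reports relative endogenous class I/II HDAC activity.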
# [3] = qHTS assay to identify small molecule HDAC inhibitors - cell viability counter screen (AID 1259365); further: series mostly up to about 92 µM; nearly all actives have a fitted effect of over 50% in size
# Outline: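 CellTiter-Glo luminescence (30 min, room temperature) reported viability after a 2 h compound exposure at 37 C. Cells: wild-type HCT-116, 1,500 per well, seeded the night before.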
# [4] = qHTS assay to identify small molecule agonists of the sonic hedgehog signaling (Shh) pathway - cell viability counter screen (AID 1259366); further: nearly all actives have a fitted effect of over 50% in size; further: potency means the concentration at half of the fitted maximal effect
# Outline: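 Cytotoxicity counter screen: CellTiter-Fluor reagent added after 23 h compound exposure, then 1 h at 37C and fluorescence read. Cells were 3T3 Gli1-Luc, seeded 2,000 per well and dosed 4 h post-plating.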
# [5] = qHTS assay to identify small molecule antagonists of the sonic hedgehog signaling (Shh) pathway - cell viability counter screen (AID 1259367); further: nearly all actives have a fitted effect of over 55% in size; further: potency means the concentration at half of the fitted maximal effect
# Outline: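 After a 4 hr settling period, 3T3 Gli1-Luc cells were treated with DMSO-dissolved chemicals and conditioned medium, kept 24 hr at 37C in 5% CO2, and assayed for viability by CellTiter-Fluor fluorescence following 1 hr reagent incubation.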
# [6] = qHTS assay to identify small molecule agonists of the sonic hedgehog signaling (Shh) pathway (AID 1259368; calls by dose curve; further: nearly all actives have a fitted effect of over 15% in size; further: potency means the concentration at half of the fitted maximal effect;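 on activity change: NIH/3T3-derived 3T3Gli1-Luc cells carrying a stable Gli1-driven firefly luciferase reporter; series mostly up to about 92 µM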)
# Outline: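 NIH/3T3-derived 3T3Gli1-Luc cells with stably integrated Gli1-driven firefly luciferase, 2,000 cells/well, compounds added after 4 hr. Incubated 24 hr at 37C, 5% CO2; luminescence read after 30 min with luciferase reagent at room temperature.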
# [7] = qHTS assay to identify small molecule agonists of the estrogen receptor beta (ER-beta) signaling pathway - cell viability counter screen (AID 1259380); further: nearly all actives have a fitted effect of over 30% in size; further: potency means the concentration at half of the fitted maximal effect
# Outline: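 ER-beta-UAS-bla HEK293T cells in medium with 2% charcoal-stripped FBS, pre-incubated 6 hr, then treated 16 hr at 37C. Cytotoxicity read in the same wells by CellTiter-Glo luminescence after 30 min at room temperature.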
# [8] = qHTS assay to identify small molecule antagonists of the estrogen receptor beta (ER-beta) signaling pathway - cell viability counter screen (AID 1259382); further: nearly all actives have a fitted effect of over 55% in size; further: potency means the concentration at half of the fitted maximal effect; on activity change, negative = cytotoxicity: series mostly up to about 92 µM
# Outline: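 ER-beta-UAS-bla HEK293T cells in 2% charcoal-stripped FBS medium, treated with compound plus 1 nM 17-beta-estradiol for 16 h at 37C. Viability read by CellTiter-Glo luminescence after 30 min at room temperature in the same wells.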
# [9] = target: Estrogen receptor (Homo sapiens) (UniProt P03372); test: qHTS assay to identify small molecule agonists of the estrogen receptor alpha (ER-alpha) signaling pathway in the presence of an antagonist (AID 1259383; calls by dose curve; further: nearly all actives have a fitted effect of over 15% in size; further: potency means the concentration at half of the fitted maximal effect; on activation: top concentration of the series differs between compounds)
# Outline: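 VM7Luc4E2 cells express endogenous full-length ER-alpha with an ERE-luciferase reporter and were hormone-deprived for 5 days. Compounds at 15 concentrations were added with 10.0nM ICI-182,780 for 22hr at 37C. Luminescence was read with ONE-Glo.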
# [10] = qHTS assay to identify small molecule antagonists of the sonic hedgehog signaling (Shh) pathway (AID 1259369; calls by dose curve; further: nearly all actives have a fitted effect of over 45% in size; further: potency means the concentration at half of the fitted maximal effect)
# Outline: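 NIH/3T3-derived Gli1-Luc reporter cells plated 4 h, dosed with compound, then stimulated with conditioned medium for 24 h at 37 C. Firefly luciferase luminescence read after 30 min with detection reagent at room temperature.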
# [11] = target: Estrogen receptor beta (Homo sapiens) (UniProt Q92731); test: qHTS assay to identify small molecule antagonists of the estrogen receptor beta (ER-beta) signaling pathway (AID 1259378; active means well fitted inhibition curve with a large enough effect in the signal ratio in the repeat runs, not every such curve was filed as active; the % refers to the signal ratio; further: potency means the concentration at half of the fitted maximal effect)
# Sequence of Estrogen receptor beta (Homo sapiens) (Q92731 whole entry, looked up): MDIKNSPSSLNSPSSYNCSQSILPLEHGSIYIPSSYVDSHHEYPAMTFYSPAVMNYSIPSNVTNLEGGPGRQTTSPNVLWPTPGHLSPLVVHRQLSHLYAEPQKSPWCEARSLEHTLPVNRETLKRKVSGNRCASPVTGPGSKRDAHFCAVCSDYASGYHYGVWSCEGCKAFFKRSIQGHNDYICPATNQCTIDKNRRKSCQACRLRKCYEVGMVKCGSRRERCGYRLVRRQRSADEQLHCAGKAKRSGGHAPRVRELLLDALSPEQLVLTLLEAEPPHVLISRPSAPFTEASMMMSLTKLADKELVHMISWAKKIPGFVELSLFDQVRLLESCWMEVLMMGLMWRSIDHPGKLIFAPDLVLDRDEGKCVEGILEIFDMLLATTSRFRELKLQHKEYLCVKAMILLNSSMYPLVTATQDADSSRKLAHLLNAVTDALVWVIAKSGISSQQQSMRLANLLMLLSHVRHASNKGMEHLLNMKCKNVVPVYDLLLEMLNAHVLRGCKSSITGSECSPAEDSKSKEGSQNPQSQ
# Outline: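 ER-beta-UAS-bla HEK293T (GripTite) cells in 2% charcoal-stripped FBS medium were preincubated 6 hr at 37C, dosed with compound, then stimulated with 1 nM E2 (final) for 16 hr; beta-lactamase reporter read by B/G FRET fluorescence after 2 hr substrate loading.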
# [12] = qHTS assay to identify small molecule agonists or antagonists of the thyroid stimulating hormone receptor (TSHR) signaling pathway - wild type cell line counter screen (AID 1259384; calls by dose curve)
# Outline: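 Wild-type HEK293 cells were plated 18 h at 37 C/5% CO2, pin-dosed with compound plus Ro20-1724 medium, held 30 min at room temperature, then given cAMP-d2 and anti-cAMP-cryptate; fluorescence was read after 1 h. Fifteen concentrations, triplicate.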
# [13] = target: Estrogen receptor beta (Homo sapiens) (UniProt Q92731); test: qHTS assay to identify small molecule agonists of the estrogen receptor beta (ER-beta) signaling pathway (AID 1259377; active means well fitted activation curve with a large enough effect in the signal ratio in the repeat runs, not every such curve was filed as active; the % refers to the signal ratio)
# Outline: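 Ratiometric beta-lactamase FRET read-out came after 2 h substrate loading at room temperature. It followed 16 h compound treatment at 37C of GripTite HEK293T cells carrying a UAS-bla reporter, plated in 2% charcoal-stripped FBS medium.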
# [14] = target: Thyrotropin receptor (Homo sapiens) (UniProt P16473); test: qHTS assay to identify small molecule antagonists of the thyroid stimulating hormone receptor (TSHR) signaling pathway (AID 1259385; calls by dose curve; further: nearly all actives have a fitted effect of over 20% in size; further: potency means the concentration at half of the fitted maximal effect)
# Sequence of Thyrotropin receptor (Homo sapiens) (P16473 whole entry, looked up): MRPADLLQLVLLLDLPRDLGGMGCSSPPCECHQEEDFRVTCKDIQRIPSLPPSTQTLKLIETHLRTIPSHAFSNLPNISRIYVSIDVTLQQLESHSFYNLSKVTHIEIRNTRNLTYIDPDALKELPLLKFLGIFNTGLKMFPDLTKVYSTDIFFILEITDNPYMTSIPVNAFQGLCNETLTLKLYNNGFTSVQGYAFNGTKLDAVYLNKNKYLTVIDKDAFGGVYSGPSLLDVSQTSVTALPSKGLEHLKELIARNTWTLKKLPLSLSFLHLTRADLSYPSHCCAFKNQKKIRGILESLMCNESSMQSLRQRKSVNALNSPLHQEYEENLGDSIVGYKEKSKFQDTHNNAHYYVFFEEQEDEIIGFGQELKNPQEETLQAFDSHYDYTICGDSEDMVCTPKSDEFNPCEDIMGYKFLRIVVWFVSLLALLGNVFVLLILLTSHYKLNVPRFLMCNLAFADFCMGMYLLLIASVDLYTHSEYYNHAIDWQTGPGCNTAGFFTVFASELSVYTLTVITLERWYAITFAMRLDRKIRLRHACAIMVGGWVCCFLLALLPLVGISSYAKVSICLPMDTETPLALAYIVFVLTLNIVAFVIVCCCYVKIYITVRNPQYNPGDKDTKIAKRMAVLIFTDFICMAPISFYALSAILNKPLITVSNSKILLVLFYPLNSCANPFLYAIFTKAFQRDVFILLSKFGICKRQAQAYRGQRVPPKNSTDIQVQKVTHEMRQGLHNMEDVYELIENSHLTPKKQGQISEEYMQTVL
# Outline: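 TSHR-HEK293 cells were plated and held 18 h at 37C/5% CO2, then given compound plus Ro20-1724 and stimulated with TSH at 1.5 ng/mL final. After 30 min at room temperature, cAMP was detected with cAMP-d2/anti-cAMP-cryptate (1 h) by fluorescence.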
# [15] = qHTS assay to identify small molecule agonists of the estrogen receptor alpha (ER-alpha) signaling pathway in the presence of an antagonist - cell viability counter screen (AID 1259386);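 further: series mostly up to about 92 µM; cells exposed to compounds for 22 h at 37 °C before the viability read; nearly all actives have a fitted effect of over 30% in size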
# Outline: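 Cell viability in VM7Luc4E2 cells (endogenous full-length ER-alpha) measured by CellTiter-Fluor fluorescence in the same wells as the luciferase screen. Cells pre-cultured 5 days in charcoal-stripped serum, then treated 22 h with compounds at 15 concentrations plus 10.0nM ICI-182,780.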
# [16] = qHTS assay to identify small molecule agonists of the androgen receptor (AR) signaling pathway in the presence of an antagonist - cell viability counter screen (AID 1259379); further: nearly all actives have a fitted effect of over 25% in size; further: potency means the concentration at half of the fitted maximal effect;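 on activity change, negative = cytotoxicity: MDA-kb2 human breast cancer cells carrying an MMTV luciferase reporter; series mostly up to about 92 µM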
# Outline: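 MDA-kb2 cells (MMTV-luciferase, AR/GR), 3,000/well, 5 h attachment, then 3.0 µM nilutamide (final) and compounds at 15 concentrations. Viability by CellTiter-Fluor fluorescence after 16 h at 37 °C, 0% CO2, in the reporter wells.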
# [17] = qHTS assay to identify small molecule phospholipidosis (PLD) inducers (AID 1259344; active means well fitted curve in the direction sought with a large enough effect; an effect the other way counts as inactive or inconclusive)
# Outline: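 HepG2 cells grown on collagen I take up LipidTOX Red while exposed to compound for 24 h; after fixation they are imaged at 20x and pit metrics are extracted.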
compound,measurement,setting,value
Clc1nnc(Cl)c2ccccc12,Potency,[1],inactive
same,Potency,[2],inactive
same,Potency,[3],inactive
same,Potency,[4],inactive
same,Potency,[5],inactive
same,Potency,[6],inactive
same,Potency,[7],inactive
same,Potency,[8],inactive
same,Potency,[9],inactive
CC[C@H](C)COC(=O)/C=C/c1ccc(N=Cc2ccc(OC)cc2)cc1,Potency,[3],inactive
same,Potency,[4],inactive
same,Potency,[5],inactive
same,Potency,[6],inactive
same,Potency,[10],inactive
same,Potency,[11],54.4 µM (active)
same,Potency,[7],6.1 µM (active)
same,Potency,[9],inactive
same,outcome,[12],inactive
C/C=C/C=C/COC(=O)C(C)C,Potency,[2],inactive
same,Potency,[3],inactive
same,Potency,[4],inactive
same,Potency,[6],inactive
same,Potency,[10],30.6 µM (active)
same,Potency,[13],inactive
same,Potency,[7],inactive
same,Potency,[8],inactive
same,outcome,[12],inactive
same,Potency,[14],inactive
same,Potency,[15],inactive
Cc1cc(-c2ccc(N=Nc3cc(S(=O)(=O)O)c4ccccc4c3N)c(C)c2)ccc1N=Nc1cc(S(=O)(=O)O)c2ccccc2c1N,Potency,[1],7.74 µM (active)
same,Potency,[2],inactive
same,Potency,[3],inactive
same,Potency,[4],inactive
same,Potency,[5],inactive
same,Potency,[6],inactive
same,Potency,[13],inactive
same,Potency,[11],inactive
same,Potency,[16],3.88 µM (active)
same,Potency,[8],inactive
same,Potency,[9],inactive
same,outcome,[12],inactive
same,Potency,[14],inactive
CC1(C)CC(O)CC(C)(C)N1,Potency,[1],inactive
same,Potency,[2],inactive
same,Potency,[3],inactive
same,Potency,[4],inactive
same,Potency,[5],inactive
same,Potency,[13],inactive
same,Potency,[11],inactive
same,Potency,[8],inactive
same,Potency,[9],inactive
same,outcome,[12],inactive
same,Potency,[14],inactive
same,Potency,[15],inactive
Nc1nc(N)nc(-c2cc(Cl)ccc2Cl)n1,Potency,[17],inactive
same,Potency,[2],inactive
same,Potency,[3],inactive
same,Potency,[4],inactive
same,Potency,[5],inactive
same,Potency,[6],inactive
same,Potency,[10],inactive
same,Potency,[16],inactive
same,Potency,[7],inactive
same,Potency,[8],inactive
O=c1c(O)c(-c2ccc(O)cc2O)oc2cc(O)cc(O)c12,Potency,[1],inactive
same,Potency,[3],inactive
same,Potency,[4],inactive
same,Potency,[5],45.7 µM (active)
same,Potency,[6],inactive
same,Potency,[7],inactive
same,Potency,[8],inactive
same,Potency,[9],inactive
same,Potency,[14],inactive
CC1=CCC(=C(C)C)CC1,Potency,[1],inactive
same,Potency,[3],inactive
same,Potency,[4],inactive
same,Potency,[5],inactive
same,Potency,[6],inactive
same,Potency,[10],inactive
same,Potency,[16],inactive
same,Potency,[8],inactive
same,Potency,[15],inactive
CCn1c2ccccc2c2cc([N+](=O)[O-])ccc21,Potency,[1],inactive
same,Potency,[3],inactive
same,Potency,[4],inactive
same,Potency,[5],inactive
same,Potency,[6],inactive
same,Potency,[10],inactive
same,Potency,[11],inactive
same,Potency,[16],inactive
same,Potency,[8],inactive
same,Potency,[9],inactive
same,Potency,[15],inactive
CC1(C)CCC[C@]2(C)[C@H]3CCO[C@]3(C)CC[C@@H]12,Potency,[2],inactive
same,Potency,[3],inactive
same,Potency,[4],inactive
same,Potency,[5],inactive
same,Potency,[6],inactive
same,Potency,[16],inactive
same,Potency,[7],inactive
same,Potency,[8],inactive
same,outcome,[12],inactive
same,Potency,[14],inactive
same,Potency,[15],inactive
Nc1ccc(NCCO)c([N+](=O)[O-])c1,Potency,[2],inactive
same,Potency,[3],inactive
same,Potency,[10],inactive
same,Potency,[13],inactive
same,Potency,[11],inactive
same,Potency,[16],48.6 µM (active)
same,Potency,[7],inactive
same,Potency,[8],inactive
[Cl][Pt-2]([Cl])([Cl])[Cl],Potency,[1],inactive
same,Potency,[2],inactive
same,Potency,[3],inactive
same,Potency,[4],inactive
same,Potency,[6],inactive
same,Potency,[13],inactive
same,Potency,[16],inactive
same,Potency,[7],inactive
same,Potency,[8],inactive
same,Potency,[9],inactive
same,outcome,[12],inactive
same,Potency,[14],34.5 µM (active)
OCCN1CCN(CCCN2c3ccccc3Sc3ccc(C(F)(F)F)cc32)CC1,Potency,[1],inactive
same,Potency,[2],inactive
same,Potency,[3],inactive
same,Potency,[4],23.7 µM (active)
same,Potency,[5],inactive
same,Potency,[6],inactive
same,Potency,[10],inactive
same,Potency,[13],inactive
same,Potency,[8],21.1 µM (active)
same,Potency,[9],inactive
same,outcome,[12],inactive
same,Potency,[14],inactive
CC(=O)[C@H]1CC[C@H]2[C@@H]3CCC4=CC(=O)CC[C@]4(C)[C@H]3CC[C@]12C,Potency,[2],inactive
same,Potency,[3],inactive
same,Potency,[4],inactive
same,Potency,[5],inactive
same,Potency,[6],inactive
same,Potency,[10],9.63 µM (active) and 6.11 µM (active)
same,Potency,[16],60.8 µM (active)
same,Potency,[7],54.2 µM (active) and 61.1 µM (active)
same,Potency,[8],54.2 µM (active) and 61.1 µM (active)
same,Potency,[9],inactive
same,outcome,[12],inactive
same,Potency,[15],inactive
C=CC(C)(CCC=C(C)C)OC=O (stereo unspecified),Potency,[1],inactive
same,Potency,[2],inactive
same,Potency,[3],inactive
same,Potency,[4],inactive
same,Potency,[5],inactive
same,Potency,[6],inactive
same,Potency,[10],inactive
same,Potency,[16],inactive
same,Potency,[7],inactive
same,Potency,[8],inactive
same,Potency,[9],inactive
same,outcome,[12],inactive
same,Potency,[14],inactive
same,Potency,[15],inactive
O=C(O)c1cc(N=Nc2ccc([N+](=O)[O-])cc2)ccc1O,Potency,[1],inactive
same,Potency,[2],0.848 µM (active)
same,Potency,[3],inactive
same,Potency,[4],26.8 µM (active)
same,Potency,[5],30.1 µM (active)
same,Potency,[10],inactive
same,Potency,[16],60 µM (active)
same,Potency,[9],inactive
same,outcome,[12],inactive
same,Potency,[14],inactive
NC[C@H]1O[C@H](O[C@H]2[C@H](O[C@@H]3O[C@H](CO)[C@@H](O)[C@H]3O)C(O)[C@H](N)C[C@@H]2N)[C@H](N)[C@@H](O)[C@@H]1O (stereo partly specified),Potency,[17],inactive
same,"activity change, negative = inhibition",[2],-0.407% [at 8.39 µM]
same,"activity change, negative = cytotoxicity",[3],-0.0056% [at 8.39 µM]
same,"viability change, negative = cytotoxic",[4],2.25% [at 8.39 µM]
same,"viability change, negative = cytotoxic",[5],-1.51% [at 8.39 µM]
same,activity change,[6],"-1.1% [at 8.39 µM, stronger effect = higher value]"
same,"activity change, negative = inhibition",[10],-6.57% [at 8.39 µM]
same,"activity change, negative = cytotoxicity",[16],2.75% [at 8.39 µM]
same,"activity change, negative = cytotoxicity",[7],1.6% [at 8.39 µM]
same,"activity change, negative = cytotoxicity",[8],0.11% [at 8.39 µM]
same,cAMP activity change,[12],-9.73% [at 8.39 µM]
same,"activity change, negative = inhibition",[14],-4.82% [at 8.39 µM]
same,"activity change, negative = cytotoxicity",[15],3.36% [at 8.39 µM]
COc1ccc(-c2coc3cc(O)ccc3c2=O)cc1,Potency,[1],inactive
same,Potency,[2],1.54 µM (active)
same,Potency,[3],inactive
same,Potency,[4],inactive
same,Potency,[5],inactive
same,Potency,[6],9.69 µM (active)
same,Potency,[8],inactive
same,Potency,[9],1.09 µM (active)
same,outcome,[12],inactive
same,Potency,[14],inactive
same,Potency,[15],inactive
